In PubChem BioAssay (EPA / NIEHS):
Active and inactive are the calls of the source. The calls were made as follows: active = hit-call score of the fitted dose curve at least 0.9, where 1 is the maximum; inactive = score below 0.9.

read-out: NAD(P)H dehydrogenase [quinone] 1 (NQO1), NQO1 (gene 1728); assay: LTEA_HepaRG_NQO1: Life Technologies and Expression Analysis (LTEA) Assay for NAD(P)H dehydrogenase [quinone] 1 (NQO1) using HepaRG (AID 2283526); settings: mRNA level, 48 h; actives raise or lower the signal
How it was run: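 HepaRG, 48 h post-plating → serum-free induction medium → test chemical 48 h (duplicate, 100 uM top, half-log x8, 0.5% DMSO) → RNA isolation → qRT-PCR, ACTB/GAPDH/POLR2A normalization; bidirectional curve fit vs DMSO baseline.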

Sequence of Nuclear factor erythroid 2-related factor 2 (Homo sapiens) (Q16236 whole entry, looked up): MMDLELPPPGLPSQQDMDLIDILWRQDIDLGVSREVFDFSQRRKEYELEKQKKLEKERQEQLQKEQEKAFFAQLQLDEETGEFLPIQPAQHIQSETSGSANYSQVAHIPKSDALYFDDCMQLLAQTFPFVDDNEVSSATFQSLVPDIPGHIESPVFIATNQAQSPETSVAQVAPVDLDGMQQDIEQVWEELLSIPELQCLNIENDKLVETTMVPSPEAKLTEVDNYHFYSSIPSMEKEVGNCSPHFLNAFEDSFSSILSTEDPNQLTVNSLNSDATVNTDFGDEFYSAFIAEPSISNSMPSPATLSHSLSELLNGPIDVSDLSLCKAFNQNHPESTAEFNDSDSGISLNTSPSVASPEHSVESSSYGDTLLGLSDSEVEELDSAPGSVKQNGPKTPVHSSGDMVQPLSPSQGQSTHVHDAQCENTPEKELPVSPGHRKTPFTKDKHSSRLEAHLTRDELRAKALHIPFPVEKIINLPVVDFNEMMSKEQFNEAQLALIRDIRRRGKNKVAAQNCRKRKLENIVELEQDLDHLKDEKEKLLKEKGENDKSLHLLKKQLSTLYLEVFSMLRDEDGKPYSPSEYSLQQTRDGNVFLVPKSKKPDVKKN

Row | Compound | outcome | AC50
1 | C=CC(N)=O | inactive | 
2 | Cc1cccc([N+](=O)[O-])c1 | inactive | 
3 | Cc1ccc(O)c(C)c1 | inactive | 
4 | CN(C)CCO | inactive | 
5 | O=C(N[C@H]1CN2CCC1CC2)c1cc2ccoc2cn1 | inactive | 
6 | O=S(=O)(O)C(F)(F)C(F)(F)C(F)(F)C(F)(F)C(F)(F)C(F)(F)F | inactive | 
7 | Cc1cc(-c2ccc(N)c(C)c2)ccc1N | inactive | 
8 | c1ccc(-c2ccccc2)cc1 | inactive | 
9 | C1CC2OC2CC1C1CO1 (stereo not drawn) | inactive | 
10 | Cc1ccccc1CO[C@@H]1C[C@@]2(C(C)C)CC[C@]1(C)O2 | inactive | 
11 | CCC(C)c1cc([N+](=O)[O-])cc([N+](=O)[O-])c1O (stereo not drawn) |  | 3.47 µM (active)

read-out: Nuclear factor erythroid 2-related factor 2 (Homo sapiens) (UniProt Q16236); assay: LTEA_HepaRG_NFE2L2: Life Technologies and Expression Analysis (LTEA) Assay for Nuclear factor erythroid 2-related factor 2 (NFE2L2) Transcription Factor using HepaRG (AID 2283527); settings: mRNA level, 48 h; actives raise or lower the signal;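 as to outcome: TaqMan qRT-PCR transcript level normalised to ACTB GAPDH and POLR2A housekeeping genes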
How it was run: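 Differentiated human HepaRG cells in serum-free induction medium were exposed for 48 h to eight concentrations (top 100 uM, half-log dilutions, 0.5% DMSO), in duplicate. NFE2L2 mRNA was quantified by TaqMan qRT-PCR, normalized to ACTB, GAPDH and POLR2A, with bidirectional fitting versus DMSO.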

Row | Compound | outcome | AC50
12 | c1cc2ccc3cccc4ccc(c1)c2c34 | inactive | 
13 | CCSC(=O)N(CC)C1CCCCC1 | inactive | 
14 | CC(C)(c1ccccc1)c1ccc(O)cc1 | inactive | 
15 | CCOP(=S)(OCC)SCSC(C)(C)C | inactive | 
16 | CCOC(=O)C(O)(c1ccc(Cl)cc1)c1ccc(Cl)cc1 | inactive | 
17 | Nc1ccc(-c2ccc(N)cc2)cc1 | inactive | 
18 | COS(=O)(=O)OC | inactive | 
19 | CCCCCCCCCC[N+](C)(C)CCCCCCCCCC |  | 75 µM (active)
20 | O=C(O)C(F)(F)C(F)(F)C(F)(F)C(F)(F)C(F)(F)C(F)(F)C(F)(F)C(F)(F)C(F)(F)F | inactive | 
21 | Cc1cccc(C)c1N | inactive | 
22 | CCCCCCCCCc1ccc(O)cc1 | inactive | 
23 | O=NN(c1ccccc1)c1ccccc1 | inactive | 
24 | CCCCCCCCOC(=O)c1ccccc1C(=O)OCCCCCCCC | inactive | 
25 | Oc1ccc(C(c2ccc(O)cc2)(C(F)(F)F)C(F)(F)F)cc1 | inactive | 
26 | O=C(O)C(F)(F)C(F)(F)C(F)(F)C(F)(F)C(F)(F)F | inactive | 
27 | NS(=O)(=O)C(F)(F)C(F)(F)C(F)(F)C(F)(F)C(F)(F)C(F)(F)C(F)(F)C(F)(F)F |  | 2.76 µM (active)

Row | Compound | outcome | AC50
28 | O=S(=O)(O)C(F)(F)C(F)(F)C(F)(F)C(F)(F)F | inactive | 
29 | CC1=C2C[C@H]3[C@@H](CC=C4C[C@@H](O)CC[C@@]43C)[C@@H]2CC[C@]12O[C@@H]1C[C@H](C)CN[C@H]1[C@H]2C | inactive | 
30 | CCC(C)(c1ccc(O)cc1)c1ccc(O)cc1 | inactive | 
31 | CN(C)c1nc(=O)n(C2CCCCC2)c(=O)n1C | inactive | 
32 | Cc1ccccc1O | inactive | 
33 | C=CC(N)=O | inactive | 
34 | Cc1cccc([N+](=O)[O-])c1 | inactive | 
35 | Cc1ccc(O)c(C)c1 | inactive | 
36 | CN(C)CCO | inactive | 
37 | O=C(N[C@H]1CN2CCC1CC2)c1cc2ccoc2cn1 | inactive | 
38 | O=S(=O)(O)C(F)(F)C(F)(F)C(F)(F)C(F)(F)C(F)(F)C(F)(F)F |  | 0.979 µM (active)
39 | Cc1cc(-c2ccc(N)c(C)c2)ccc1N | inactive | 
40 | c1ccc(-c2ccccc2)cc1 | inactive | 
41 | C1CC2OC2CC1C1CO1 (stereo not drawn) | inactive | 
42 | Cc1ccccc1CO[C@@H]1C[C@@]2(C(C)C)CC[C@]1(C)O2 | inactive | 
43 | CCC(C)c1cc([N+](=O)[O-])cc([N+](=O)[O-])c1O (stereo not drawn) | inactive | 
